# Results filed as inconclusive are left out. Activity calls are given as the source filed them. Unless noted, calls come from the whole dose curve; as a rule, active = well fitted curve in the direction sought with a large enough effect; inconclusive = small, poorly fitted or top-dose-only effect, or another doubt; inactive = no such curve, though single readings can be large; an effect the other way counts as inactive or inconclusive.
# Assays:
# [1] = biological target: Glucocorticoid receptor (Homo sapiens) (UniProt P04150); experiment: qHTS assay for small molecule agonists of glucocorticoid receptor signaling (AID 588532; active = well fitted curve in the direction sought with a large enough effect in the signal ratio, with a control signal flat; the % refers to the signal ratio;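 note: 100% = dexamethasone at 0.1 µM and 0% = DMSO only wells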); conditions: HeLa MMTV-bla, beta-lactamase ratio, agonist, 18 h; stronger effect = higher value; percent of dexamethasone control, DMSO zero
# Outline: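 Agonist-mode qHTS: GRE-driven beta-lactamase in HeLa cells exposed 18 h to titrated compounds (up to 92 uM), then CCF4 ratio read after 2 h at RT; Hill-fitted EC50, efficacy relative to 0.1 uM dexamethasone.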
# [2] = qHTS assay for small molecule antagonists of peroxisome proliferator-activated receptor delta signaling (AID 588535); conditions: HEK293T PPARd-UAS-bla, beta-lactamase FRET ratio, 18 h; 460 nm channel;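 note: cells co-treated with a PPAR-delta agonist as stimulator during compound exposure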
# Outline: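 Antagonist-mode qHTS using GeneBLAzer PPAR-delta-UAS-bla HEK293T cells; compound exposure 18 hrs at 37 C over a titration. Ratiometric CCF4 fluorescence at 460/530 nm; concentration-response points fitted to the Hill equation.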
# [3] = biological target: Peroxisome proliferator-activated receptor gamma (Homo sapiens) (UniProt P37231); experiment: qHTS assay for small molecule agonists of peroxisome proliferator-activated receptor gamma signaling (AID 588536; active = well fitted curve in the direction sought with a large enough effect in the signal ratio, with a control signal flat, not every such curve was filed as active; the % refers to the signal ratio;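 note: 0% = DMSO basal wells and 100% = rosiglitazone at 2 µM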); conditions: HEK293 PPARg-UAS-bla, beta-lactamase ratio, 16 h, percent of rosiglitazone response, DMSO as zero; series mostly up to 76.7 µM
# Outline: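 Using GeneBLAzer HEK293 cells, response was quantified by CCF4 fluorescence and normalized between basal DMSO (0%) and rosiglitazone 2 uM (100%); curves yielded half-maximal stimulation concentration and efficacy.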
# [4] = biological target: Peroxisome proliferator-activated receptor gamma (Homo sapiens) (UniProt P37231); experiment: qHTS assay for small molecule antagonists of peroxisome proliferator-activated receptor gamma signaling (AID 588537; active = well fitted inhibition curve with a large enough effect in the signal ratio, with a control signal flat, not every such curve was filed as active; the % refers to the signal ratio;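 note: reporter cells co-stimulated with 50 nM rosiglitazone agonist during compound treatment; % of control where 0% means no effect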); conditions: HEK293 PPARg-UAS-bla, beta-lactamase ratio, antagonist mode; series mostly up to 76.8 µM
# Outline: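 Cell-based beta-lactamase assay; GW9662 served as the antagonist control. Stimulation used rosiglitazone, final 50 nM, 16 h, 37 C.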
# [5] = qHTS assay for small molecule agonists of retinoid X receptor alpha signaling (AID 588544; calls by dose curve;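 for activation: 0% = DMSO basal wells and 100% = reference agonist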); conditions: HEK293T RXRa-UAS-bla, beta-lactamase reporter, 18 h; 530 nm emission
# [6] = biological target: Retinoic acid receptor RXR-alpha (Homo sapiens) (UniProt P19793); experiment: as above; conditions: HEK293T RXRa-UAS-bla, beta-lactamase reporter, 18 h; series mostly up to 76.7 µM
# [7] = biological target: Thyroid hormone receptor beta (Homo sapiens) (UniProt P10828); experiment: qHTS assay for small molecule agonists of thyroid hormone receptor beta signaling (AID 588545; calls by dose curve;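 note: 0% = DMSO only and 100% = 10 nM T3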); conditions: TR-UAS-bla GripTite HEK 293, beta-lactamase ratio, agonist mode, 18 h; series mostly up to 76.7 µM
# Outline: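 Stimulation of a TR-driven beta-lactamase reporter was quantified in GripTite HEK 293 cells. Compound series ran for 18 hrs; curves were normalized to T3 and DMSO controls and fitted to yield EC50.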
# [8] = qHTS assay for small molecule antagonists of retinoid X receptor alpha signaling (AID 588546; active = well fitted inhibition curve with a large enough effect in the signal ratio, with a control signal flat, not every such curve was filed as active; the % refers to the signal ratio;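 note: cells stimulated with 9-cis-retinoic acid as agonist; % is set by controls: 0 for no effect and ±100 for the full control effect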); conditions: HEK293T RXRa-UAS-bla, beta-lactamase ratio, antagonist mode; measured here: W530 green channel, cytotoxicity proxy
# Outline: (§1)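 Beta-lactamase reporter inhibition, read as CCF4 fluorescence ratio (ex 405, em 460/530 nm) after 2 h at RT. HEK293T UAS-bla cells, 2500/well, were stimulated with 9-cis-RA at 500 or 100 nM final alongside test compound for 18 h at 37 C.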
# [9] = biological target: Retinoic acid receptor RXR-alpha (Homo sapiens) (UniProt P19793); experiment: as above; conditions: HEK293T RXRa-UAS-bla, beta-lactamase ratio, antagonist mode
# Outline: as §1
# [10] = biological target: Thyroid hormone receptor beta (Homo sapiens) (UniProt P10828); experiment: qHTS assay for small molecule antagonists of thyroid hormone receptor beta signaling (AID 588547; active = well fitted inhibition curve with a large enough effect in the signal ratio, with a control signal flat, not every such curve was filed as active; the % refers to the signal ratio;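 note: cells stimulated with 0.4 nM T3 agonist during compound exposure; % is set by controls: 0 for no effect and ±100 for the full control effect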); conditions: TR-UAS-bla HEK293, beta-lactamase ratio, antagonist mode, 18 h
# Outline: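 Inhibition of T3-driven (0.4nM final) beta-lactamase reporter activity was measured over 0.59 nM to 92 uM compound after 18 h at 37 C. The cells were GripTite HEK293 TR-UAS-bla in charcoal/dextran-stripped serum, with CCF4 ratio read-out and IC50 from Hill fits.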
# [11] = qHTS assay for small molecule activators of the p53 signaling pathway (AID 651743; active = well fitted activation curve with a large enough effect in the signal ratio, not every such curve was filed as active; the % refers to the signal ratio; note: % of control where 0% means no effect); conditions: HCT-116 p53RE-bla, beta-lactamase FRET ratio, 16 h; activation: stronger effect = higher value
# Outline: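 A beta-lactamase reporter under p53 response element control, stably carried by HCT-116 cells, reported pathway activation. Test compounds were applied for 16 hours at 37 C, and fluorescence was measured 2 hours after adding the B/G FRET substrate.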
# [12] = qHTS assay for small molecule activators of the nuclear factor-kappa B (NF-kB) signaling pathway (AID 651749; active = well fitted activation curve with a large enough effect in the signal ratio; the % refers to the signal ratio; note: % of control where 0% means no effect); conditions: NF-kB-bla ME-180 cells, beta-lactamase FRET ratio, 16 h; activation: stronger effect = higher value
# Outline: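 FRET-based beta-lactamase detection in ME-180 cells reports NF-kB response-element-driven transcription following overnight (16 hr) compound treatment.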
# [13] = qHTS assay for environmental chemicals that activate the Aryl hydrocarbon Receptor (AhR) signaling pathway (AID 651777); conditions: 1A2-DRE human hepatoma cells, luciferase, 24 h; activation: stronger effect = higher value; note: % of control where 0% means no effect; nearly all actives have a fitted effect of over 15% in size
# Outline: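 Stable CYP1A2 promoter/DRE-luciferase human hepatoma line treated 24 hr; One-Glo luminescence, 30 min RT.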
# [14] = biological target: Peroxisome proliferator-activated receptor alpha (Homo sapiens) (UniProt Q07869); experiment: qHTS assay for small molecule agonists of the peroxisome proliferator-activated receptor alpha (PPARalpha) signaling pathway (AID 651778); conditions: PathHunter PPARalpha complementation, chemiluminescence, 6 h; max response: stronger effect = higher value; note: % of control where 0% means no effect
# Outline: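 Chemiluminescence from complemented enzyme reported PPARalpha activation in cells after 6 hr of compound treatment at 37 C. The detection reagent was incubated for 60 min at room temperature, and compounds were scored as agonists.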
# [15] = qHTS assay for small molecule agonists of the antioxidant response element (ARE) signaling pathway measured by Nrf2-dependant transcriptional activity (AID 720636; active = well fitted curve in the direction sought with a large enough effect in the repeat runs; an effect the other way counts as inactive or inconclusive;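 note: HepG2 cells with an ARE-driven luciferase reporter; % of control where 0% means no effect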); conditions: ARE-luc HepG2, Nrf2 luciferase reporter, 16 h; series mostly up to 92.4 µM
# Outline: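 Reporter gene assay, HepG2 ARE-luc: 16 hr compound, 37 C, 5% CO2; read-out luciferase luminescence.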
# [16] = qHTS assay for small molecule agonists of the antioxidant response element (ARE) signaling pathway measured by Nrf2-dependant transcriptional activity - cell viability counter screen (AID 720653; active = well fitted curve in the direction sought with a large enough effect in the repeat runs; an effect the other way counts as inactive or inconclusive; note: % is set by controls: 0 for no effect and ±100 for the full control effect); conditions: ARE-bla HepG2 viability, CellTiter-Glo ATP luminescence, 16 h; max response: stronger effect = lower value
# Outline: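 Cytotoxicity counter screen: intracellular ATP quantified by CellTiter-Glo luminescence in the same ARE-bla HepG2 plates, after 16 h compound exposure and a 2 h beta-lactamase substrate step.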
# [17] = qHTS assay for cell viability of HEK293 cells (AID 743288); conditions: ATP luminescence (CellTiter-Glo), 18 h; max response: stronger effect = lower value; note: nearly all actives have a fitted effect of over 50% in size; note: potency is the fitted concentration of half-maximal effect; for max response: % is set by controls: 0 for no effect and ±100 for the full control effect
# Outline: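 Steps: plate 2,000 parental HEK293 cells per well; incubate ≥5 h, 37 C; add compounds in DMSO; incubate 18 h, 37 C; add CellTiter-Glo; wait 30 min at room temperature; read luminescence.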
# [18] = qHTS assay for cell viability of the p53RE-bla HCT-116 cell line (AID 743292); conditions: p53RE-bla HCT-116 viability, ATP luminescence, 16 h; series mostly up to 95 µM; note: nearly all actives have a fitted effect of over 55% in size; note: potency is the fitted concentration of half-maximal effect
# Outline: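 Readout: CellTiter-Glo luminescence after 30 min RT. Treatment: compounds in DMSO, 16 h, 37 C. Cells: CellSensor p53RE-bla HCT-116, 4,000/well, preincubated 5 h.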
# [19] = biological target: Nuclear receptor subfamily 1 group I member 2 (Rattus norvegicus) (UniProt Q9R1A7); experiment: qHTS assay for small molecule activators of the rat pregnane X receptor (rPXR) signaling pathway (AID 651751; call rule not given here; note: 0% is about no effect); conditions: rPXR reporter cells, luciferase (One-Glo), 24 h
# [20] = qHTS assay for small molecule activators of the human pregnane X receptor (PXR) signaling pathway (AID 720659; call rule not given here; note: 0% is about no effect); conditions: DPX-2 HepG2 CYP3A4-luciferase, 24 h; series mostly up to 92.3 µM
# Sequence of Peroxisome proliferator-activated receptor alpha (Homo sapiens) (Q07869 whole entry, looked up): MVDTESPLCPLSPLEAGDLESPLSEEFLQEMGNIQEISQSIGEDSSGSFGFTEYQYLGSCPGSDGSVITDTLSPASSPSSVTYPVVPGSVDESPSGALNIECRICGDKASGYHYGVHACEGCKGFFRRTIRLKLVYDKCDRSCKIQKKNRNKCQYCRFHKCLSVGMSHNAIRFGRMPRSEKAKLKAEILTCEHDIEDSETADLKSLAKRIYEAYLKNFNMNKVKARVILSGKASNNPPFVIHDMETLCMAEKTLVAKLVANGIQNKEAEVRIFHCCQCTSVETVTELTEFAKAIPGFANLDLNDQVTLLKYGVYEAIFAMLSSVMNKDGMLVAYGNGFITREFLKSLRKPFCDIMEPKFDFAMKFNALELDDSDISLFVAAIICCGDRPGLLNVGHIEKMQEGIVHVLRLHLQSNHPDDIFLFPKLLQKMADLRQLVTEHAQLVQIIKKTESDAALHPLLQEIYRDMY
# Sequence of Retinoic acid receptor RXR-alpha (Homo sapiens) (P19793 whole entry, looked up): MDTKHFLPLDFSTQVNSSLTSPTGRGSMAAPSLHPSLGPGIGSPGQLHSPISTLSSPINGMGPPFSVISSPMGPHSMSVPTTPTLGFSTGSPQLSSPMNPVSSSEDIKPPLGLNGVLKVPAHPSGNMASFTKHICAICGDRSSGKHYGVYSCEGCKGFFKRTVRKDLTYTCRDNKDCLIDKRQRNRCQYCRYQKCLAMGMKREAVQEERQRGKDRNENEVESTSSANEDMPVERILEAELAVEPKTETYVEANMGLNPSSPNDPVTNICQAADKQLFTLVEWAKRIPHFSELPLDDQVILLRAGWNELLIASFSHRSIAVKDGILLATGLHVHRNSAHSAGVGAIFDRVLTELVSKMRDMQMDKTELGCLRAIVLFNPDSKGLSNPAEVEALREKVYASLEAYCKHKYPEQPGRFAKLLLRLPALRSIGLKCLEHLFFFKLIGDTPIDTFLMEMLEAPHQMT
# Sequence of Nuclear receptor subfamily 1 group I member 2 (Rattus norvegicus) (Q9R1A7 whole entry, looked up): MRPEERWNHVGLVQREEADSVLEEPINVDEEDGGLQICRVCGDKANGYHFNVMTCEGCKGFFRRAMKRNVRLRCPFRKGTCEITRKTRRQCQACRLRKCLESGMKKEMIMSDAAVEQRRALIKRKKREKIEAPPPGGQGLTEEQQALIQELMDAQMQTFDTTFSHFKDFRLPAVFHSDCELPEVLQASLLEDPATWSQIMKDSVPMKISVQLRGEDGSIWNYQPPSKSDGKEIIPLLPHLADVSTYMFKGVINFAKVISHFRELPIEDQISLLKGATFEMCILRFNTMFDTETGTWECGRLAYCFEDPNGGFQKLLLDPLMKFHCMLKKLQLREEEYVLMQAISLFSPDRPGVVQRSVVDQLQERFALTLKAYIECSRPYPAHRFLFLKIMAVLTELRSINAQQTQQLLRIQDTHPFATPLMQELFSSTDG
# Sequence of Thyroid hormone receptor beta (Homo sapiens) (P10828 whole entry, looked up): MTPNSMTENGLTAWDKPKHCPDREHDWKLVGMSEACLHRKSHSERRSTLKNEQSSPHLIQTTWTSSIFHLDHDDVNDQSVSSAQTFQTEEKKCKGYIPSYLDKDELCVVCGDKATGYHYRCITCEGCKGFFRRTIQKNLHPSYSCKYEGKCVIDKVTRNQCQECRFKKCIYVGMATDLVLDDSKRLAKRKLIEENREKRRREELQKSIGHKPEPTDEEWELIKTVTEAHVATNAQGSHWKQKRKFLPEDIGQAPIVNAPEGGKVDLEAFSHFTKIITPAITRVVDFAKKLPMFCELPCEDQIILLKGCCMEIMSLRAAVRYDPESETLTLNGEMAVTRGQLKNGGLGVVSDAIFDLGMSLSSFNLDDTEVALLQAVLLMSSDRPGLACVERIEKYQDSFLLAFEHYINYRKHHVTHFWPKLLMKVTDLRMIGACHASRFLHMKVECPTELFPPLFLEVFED
# Sequence of Glucocorticoid receptor (Homo sapiens) (P04150 whole entry, looked up): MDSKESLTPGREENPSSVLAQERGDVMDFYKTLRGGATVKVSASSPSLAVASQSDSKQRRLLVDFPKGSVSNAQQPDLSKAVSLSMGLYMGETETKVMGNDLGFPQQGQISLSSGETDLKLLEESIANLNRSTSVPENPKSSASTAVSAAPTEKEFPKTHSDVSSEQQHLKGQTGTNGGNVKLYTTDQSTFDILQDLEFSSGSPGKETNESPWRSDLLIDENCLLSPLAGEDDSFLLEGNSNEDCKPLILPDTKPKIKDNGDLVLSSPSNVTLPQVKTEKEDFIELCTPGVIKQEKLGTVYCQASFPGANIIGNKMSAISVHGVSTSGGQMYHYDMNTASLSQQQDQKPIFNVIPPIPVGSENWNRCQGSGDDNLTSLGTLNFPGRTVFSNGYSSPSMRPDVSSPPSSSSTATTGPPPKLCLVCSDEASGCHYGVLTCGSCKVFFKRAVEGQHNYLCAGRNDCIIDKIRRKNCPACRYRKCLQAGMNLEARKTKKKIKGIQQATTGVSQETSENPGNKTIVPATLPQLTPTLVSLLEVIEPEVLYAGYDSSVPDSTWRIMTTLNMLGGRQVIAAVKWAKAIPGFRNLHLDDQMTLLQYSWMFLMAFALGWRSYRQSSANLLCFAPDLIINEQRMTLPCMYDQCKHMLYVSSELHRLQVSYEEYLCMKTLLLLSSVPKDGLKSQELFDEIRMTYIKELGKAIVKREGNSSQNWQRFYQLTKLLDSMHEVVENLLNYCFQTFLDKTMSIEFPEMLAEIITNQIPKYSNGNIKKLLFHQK
# Sequence of Peroxisome proliferator-activated receptor gamma (Homo sapiens) (P37231 whole entry, looked up): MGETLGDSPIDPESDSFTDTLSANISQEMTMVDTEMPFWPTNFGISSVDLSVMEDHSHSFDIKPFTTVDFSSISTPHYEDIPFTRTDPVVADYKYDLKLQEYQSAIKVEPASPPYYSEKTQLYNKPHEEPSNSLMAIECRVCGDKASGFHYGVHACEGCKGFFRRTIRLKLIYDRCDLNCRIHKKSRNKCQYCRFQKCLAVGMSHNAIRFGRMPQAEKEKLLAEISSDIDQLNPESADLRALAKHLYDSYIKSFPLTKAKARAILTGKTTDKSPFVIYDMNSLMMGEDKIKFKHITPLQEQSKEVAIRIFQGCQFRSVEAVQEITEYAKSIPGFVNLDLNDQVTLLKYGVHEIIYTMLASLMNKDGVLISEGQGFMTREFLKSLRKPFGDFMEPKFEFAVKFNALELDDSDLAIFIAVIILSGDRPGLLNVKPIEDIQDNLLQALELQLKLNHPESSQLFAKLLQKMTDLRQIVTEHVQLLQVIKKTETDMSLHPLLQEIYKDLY
smiles,measurement,setting,value
CC(C)=CCC/C(C)=C\CO,activation,[1],-1.71% (inactive)
same,max response,[2],2.44%
same,outcome,[3],inactive
same,Potency,[4],inactive
same,max response,[5],-16.1%
same,Potency,[6],inactive
same,Potency,[7],inactive
same,max response,[8],-11.3%
same,max response,[9],-2.37% (inactive)
same,activity change % (negative = inhibition),[10],-2.03% (inactive)
same,activation,[11],1.13% (inactive)
same,activation,[12],-1.2% (inactive)
same,activation,[13],0.559% (inactive)
same,max response,[14],-0.763% (inactive)
same,Potency,[15],inactive
same,max response,[16],-3.82% (inactive)
same,max response,[17],-0.935% (inactive)
same,Potency,[18],inactive
same,max response,[19],2.57% (inactive)
Nc1cc(Cl)c(O)c(Cl)c1,activation,[1],16.9% (inactive)
same,Potency,[4],inactive
same,Potency,[7],inactive
same,activation,[11],-2.82% (inactive)
same,activation,[12],-1.35% (inactive)
same,activation,[13],0.138% (inactive)
same,max response,[14],-5.8% (inactive)
same,max response,[16],-17.9% (inactive)
same,max response,[17],-19.5% (inactive)
same,Potency,[18],inactive
same,max response,[19],0.356% (inactive)
same,outcome,[20],inactive
CCN(Cc1cccc(S(=O)(=O)O)c1)c1ccc(C(=C2C=CC(=[N+](CC)Cc3cccc(S(=O)(=O)[O-])c3)C=C2)c2ccccc2)cc1,Potency,[7],inactive
same,max response,[8],16.5%
same,max response,[9],8.46% (inactive)
same,activity change % (negative = inhibition),[10],-4.54% (inactive)
same,activation,[11],-2.82% (inactive)
same,activation,[12],-0.828% (inactive)
same,activation,[13],-1.94% (inactive)
same,max response,[14],-3.93% (inactive)
same,max response,[16],-9.88% (inactive)
same,max response,[17],-13.6% (inactive)
same,Potency,[18],inactive
same,max response,[19],-0.0295% (inactive)
same,outcome,[20],inactive
O=S(=O)(O)c1ccc(N=Nc2cc(S(=O)(=O)O)c3ccccc3c2O)c2ccccc12,activation,[1],-5.27% (inactive)
same,max response,[2],26.6%
same,outcome,[3],inactive
same,Potency,[4],inactive
same,max response,[5],-24.8%
same,Potency,[6],inactive
same,Potency,[7],inactive
same,max response,[8],4.4%
same,max response,[9],4.36% (inactive)
same,activation,[11],2.63% (inactive)
same,activation,[12],0.356% (inactive)
same,activation,[13],3.98% (inactive)
same,max response,[14],-9.4% (inactive)
same,Potency,[15],inactive
same,Potency,[17],44.7 µM (active)
same,Potency,[18],39.8 µM (active)
same,max response,[19],-7.09% (inactive)
same,outcome,[20],inactive
Cc1c(Cl)cccc1Cl,activation,[1],-6.09% (inactive)
same,outcome,[3],inactive
same,max response,[5],-9.08%
same,Potency,[6],inactive
same,Potency,[7],inactive
same,max response,[8],-1.12%
same,max response,[9],-5.5% (inactive)
same,activity change % (negative = inhibition),[10],-11.7% (inactive)
same,activation,[12],-1.64% (inactive)
same,activation,[13],-0.186% (inactive)
same,max response,[14],-1.42% (inactive)
same,Potency,[15],inactive
same,max response,[16],-14.1% (inactive)
same,max response,[17],-7.06% (inactive)
same,max response,[19],-2.7% (inactive)
same,outcome,[20],inactive
CCCCC(CC)COC(=O)c1ccc(C(=O)OCC(CC)CCCC)cc1 (stereo not given),max response,[2],-1.09%
same,outcome,[3],inactive
same,Potency,[4],inactive
same,max response,[5],-8.11%
same,Potency,[6],inactive
same,Potency,[7],inactive
same,max response,[8],-7.23%
same,max response,[9],5.51% (inactive)
same,activation,[11],0.101% (inactive)
same,activation,[13],-2.7% (inactive)
same,max response,[14],-1.72% (inactive)
same,Potency,[15],inactive
same,max response,[16],-17% (inactive)
same,max response,[17],-13.5% (inactive)
same,Potency,[18],inactive
same,max response,[19],-0.0794% (inactive)
same,outcome,[20],inactive

# Source: PubChem BioAssay (NCATS)
